# In PubChem BioAssay:
# For part of these data: Results with a measured potency or affinity are listed apart. Calls of active or inactive are those of the source.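 How the source made its calls, unless noted: active means primary screen activator hit with a dose response curve and TRPC4 channel activation at any tested dose; inactive means no activation, no dose response, or not a primary hit.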
# Legend:
# [1] = test system: TRPC4 beta (transient receptor potential cation channel C4), mouse; experiment: TRPC4 cation channel opening, retest – cell-based, Fluo4 calcium, HEK293 TRPC4beta/mu-opioid, duplicates, 10 µM, confirmation (AID 2426;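 active means fluorescence ratio normalized to control raised more than 50% in primary screen plus both repeat runs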); conditions: Fluo4 calcium fluorescence, at 10 µM; stronger effect = higher value
# [2] = test system: transient receptor potential cation channel C4 beta (TRPC4), mouse; experiment: TRPC4 cation channel opening, second retest – cell-based, second round, Fluo4, HEK293 TRPC4beta/mu-opioid, 1 µM, confirmation (AID 2461;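 active means primary screen active and over 50% activation in each of two duplicate runs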); conditions: Fluo4 calcium fluorescence, at 1 µM; stronger effect = higher value
# [3] = test system: TRPC4 (transient receptor potential cation channel C4 beta), mouse; experiment: potentiation of DAMGO EC20 TRPC4 response – cell-based, second round, Fluo-4, HEK293 TRPC4beta/mu-opioid, 1 µM, confirmation (AID 2554;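 active means primary screen hit whose fluorescence ratio, in both repeats, exceeds the weak agonist control mean by 3 SD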); conditions: DAMGO EC20, Fluo-4 calcium flux, at 1 µM; stronger effect = higher value
# [4] = test system: TRPC4 beta (transient receptor potential cation channel C4), mouse; experiment: potentiation of DAMGO EC20 TRPC4 response – cell-based, Fluo-4, HEK293 TRPC4beta/mu-opioid, confirmation (AID 2555;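 active means primary screen hit whose calcium fluorescence ratio, in both repeats, exceeds the weak agonist control mean by 3 SD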); conditions: DAMGO EC20, Fluo-4 calcium flux, at 10 µM; stronger effect = higher value
# [5] = target: Short transient receptor potential channel 4 (Mus musculus) (UniProt Q9QUQ5); experiment: blockers of DAMGO-evoked TRPC4 calcium flux – cell-based, Fluo4, HEK293 TRPC4beta/mu-opioid, confirmation (AID 2636;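 active means calcium signal cut by more than 3 SD below the full-agonist control yet still positive, in both repeats and the earlier primary screen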); conditions: at 10 µM; stronger effect = higher value
# [6] = target: Short transient receptor potential channel 4 (Mus musculus) (UniProt Q9QUQ5); experiment: blockers of DAMGO-evoked TRPC4 calcium flux – cell-based, second round, Fluo4, HEK293 TRPC4beta/mu-opioid, 1 µM, confirmation (AID 2637;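 active means calcium signal ratio cut to more than 3 SD under the fully stimulated control mean yet still positive, in both repeats and the primary screen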;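 on inhibition: percent of integrated ratio relative to wells lacking test compound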); conditions: at 1 µM; stronger effect = higher value
# [7] = target: Short transient receptor potential channel 4 (Mus musculus) (UniProt Q9QUQ5); experiment: calcium entry via TRPC4 opening agents – cell-based, HEK293 TRPC4/mu-opioid, Fluo-4 calcium, dose response (AID 434937)
# [8] = target: Short transient receptor potential channel 4 (Mus musculus) (UniProt Q9QUQ5); experiment: potentiation of DAMGO-evoked TRPC4 calcium signal – cell-based, HEK293 TRPC4/mu-opioid, Fluo-4 calcium, EC20 DAMGO, dose response (AID 434941;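 active means earlier screen potentiator hit that boosts the TRPC4 ion channel at some dose, with a dose response; inactive means no potentiation, no dose response, or not a prior hit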;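 further: calcium entry triggered by an EC20 dose of DAMGO at the co-expressed mu-opioid receptor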)
# [9] = target: Short transient receptor potential channel 6 (Mus musculus) (UniProt Q61143); experiment: TRPC6 blockade by TRPC4 inhibitor hits – cell-based, HEK293, membrane potential dye, duplicate, selectivity assay for TRPC4 inhibitor project, confirmation (AID 434948;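 active means active in primary screen and both duplicates, each dropping signal beyond three positive-control SD with fluorescence still positive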); conditions: HEK293 TRPC6, membrane potential dye fluorescence, at 10 µM; inhibition: stronger effect = higher value, stimulated with maximal-effect acetylcholine unless noted; outcome: stimulated with maximal-effect acetylcholine unless noted
# [10] = target: Short transient receptor potential channel 6 (Mus musculus) (UniProt Q61143); experiment: TRPC6 opening by TRPC4 activator hits – cell-based, HEK293, membrane potential dye, duplicate, selectivity assay for TRPC4 activator project, confirmation (AID 434950;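 active means membrane potential signal rise above negative control mean plus 3 SD in both duplicates, also active in the earlier TRPC4 screen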); conditions: HEK293 TRPC6, membrane potential fluorescence, at 10 µM; activation: stronger effect = higher value; outcome: activation
# [11] = target: Short transient receptor potential channel 6 (Mus musculus) (UniProt Q61143); experiment: positive modulators of mouse TRPC6 channel – HEK293 cells, membrane potential dye, duplicate, selectivity assay for TRPC4 potentiator project, confirmation (AID 434952;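 active means compound raising the membrane signal above positive-control mean plus 3 SD in both repeats, and a primary screen hit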); conditions: HEK293 TRPC6, membrane potential dye fluorescence, at 10 µM; maximal acetylcholine added after compound unless noted
# [12] = target: Short transient receptor potential channel 4 (Mus musculus) (UniProt Q9QUQ5); experiment: calcium flux activators in TRPC4/5HT1a cells, counter-screen for TRPC4 activator project, cell-based, second counter screen, HEK293 TRPC4/5HT1a, Fluo-4 (AID 434977;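 active means calcium signal rise above buffer-control mean plus 5 SD in both duplicates, and also a hit in the primary screen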); conditions: Fluo-4 calcium flux, at 10 µM; stronger effect = higher value
# [13] = serotonin-gated TRPC4 signal block – cell-based, second counter screen, HEK293 TRPC4/5HT1a, Fluo-4, counter-screen for TRPC4 inhibitor project, confirmation (AID 434978;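 active means primary screen active whose calcium signal fell more than 3 SD beyond the full-serotonin control mean in both duplicate plates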;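 on outcome: serotonin given first at submaximal then at maximal dose after compound preincubation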); conditions: Fluo-4 calcium flux, at 10 µM; inhibition: stronger effect = higher value, serotonin added to trigger calcium flux unless noted; outcome: serotonin added to trigger calcium flux unless noted
# [14] = test system: TRPC4 (mouse), co-expressed with 5HT1a in HEK293; experiment: enhancement of serotonin-evoked TRPC4 response – cell-based, second counter screen, HEK293 TRPC4/5HT1a, Fluo-4, counter-screen for TRPC4 potentiator project, confirmation (AID 434979;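 active means signal rise over 3 SD above mean of control wells given weak agonist, in both repeats and first screen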); conditions: Fluo-4 calcium flux, at 10 µM; outcome: serotonin added at its EC20 dose unless noted; potentiation: stronger effect = higher value, serotonin added at its EC20 dose unless noted
# [15] = nonspecific calcium rise without TRPC4 – cell-based, HEK293 mu-opioid receptor line, counter-screen for TRPC4 activator project, confirmation (AID 449723;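 active means hit in primary screen, with calcium signal over 5 SD above buffer well mean in both duplicates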;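 further: counter screen cells carry the mu-opioid receptor alone and lack TRPC4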); conditions: HEK293 mu-opioid cells, Fluo-4 calcium fluorescence, at 10 µM; stronger effect = higher value
# [16] = nonspecific potentiation of DAMGO calcium response – cell-based, HEK293 mu-opioid receptor line, counter-screen for TRPC4 allosteric potentiator project, confirmation (AID 449724;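 active means calcium signal rise more than 3 SD above the low-dose agonist control mean, in both duplicate plates and the primary screen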); conditions: HEK293 mu-opioid receptor cells, Fluo-4 calcium flux, at 10 µM; compound added before EC20 DAMGO stimulus unless noted
# [17] = target: Short transient receptor potential channel 4 (Mus musculus) (UniProt Q9QUQ5); experiment: block of DAMGO-driven TRPC4 calcium entry – cell-based, HEK293 TRPC4/mu-opioid, Fluo-4 calcium, dose response (AID 434942;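 active means primary screen inhibitor hit that blocks the TRPC4 channel at some tested dose, yielding a dose curve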)
# Chain of Short transient receptor potential channel 6 (Mus musculus) (Q61143 whole entry, looked up): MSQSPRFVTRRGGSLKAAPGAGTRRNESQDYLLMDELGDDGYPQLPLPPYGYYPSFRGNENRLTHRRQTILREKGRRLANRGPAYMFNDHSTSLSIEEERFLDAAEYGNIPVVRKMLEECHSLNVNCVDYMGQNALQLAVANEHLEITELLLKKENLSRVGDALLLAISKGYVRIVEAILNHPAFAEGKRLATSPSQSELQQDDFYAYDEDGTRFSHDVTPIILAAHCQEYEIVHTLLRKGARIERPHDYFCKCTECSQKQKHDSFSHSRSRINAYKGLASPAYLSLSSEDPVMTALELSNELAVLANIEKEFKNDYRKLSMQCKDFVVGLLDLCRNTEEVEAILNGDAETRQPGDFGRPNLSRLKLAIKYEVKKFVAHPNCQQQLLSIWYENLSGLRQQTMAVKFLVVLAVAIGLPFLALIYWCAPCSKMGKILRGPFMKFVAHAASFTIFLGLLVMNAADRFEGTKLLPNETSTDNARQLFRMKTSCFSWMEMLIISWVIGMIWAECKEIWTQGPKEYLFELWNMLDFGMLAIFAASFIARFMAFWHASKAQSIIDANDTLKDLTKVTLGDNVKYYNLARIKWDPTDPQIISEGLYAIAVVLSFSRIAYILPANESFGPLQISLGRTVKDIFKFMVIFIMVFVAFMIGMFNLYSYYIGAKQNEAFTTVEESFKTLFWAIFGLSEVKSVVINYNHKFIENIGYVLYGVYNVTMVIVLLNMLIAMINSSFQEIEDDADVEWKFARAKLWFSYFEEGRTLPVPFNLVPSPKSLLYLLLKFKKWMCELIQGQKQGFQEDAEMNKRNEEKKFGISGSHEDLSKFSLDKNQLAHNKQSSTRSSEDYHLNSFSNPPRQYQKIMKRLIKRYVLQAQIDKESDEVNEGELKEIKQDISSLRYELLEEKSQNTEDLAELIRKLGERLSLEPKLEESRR
# Chain of Short transient receptor potential channel 4 (Mus musculus) (Q9QUQ5 whole entry, looked up): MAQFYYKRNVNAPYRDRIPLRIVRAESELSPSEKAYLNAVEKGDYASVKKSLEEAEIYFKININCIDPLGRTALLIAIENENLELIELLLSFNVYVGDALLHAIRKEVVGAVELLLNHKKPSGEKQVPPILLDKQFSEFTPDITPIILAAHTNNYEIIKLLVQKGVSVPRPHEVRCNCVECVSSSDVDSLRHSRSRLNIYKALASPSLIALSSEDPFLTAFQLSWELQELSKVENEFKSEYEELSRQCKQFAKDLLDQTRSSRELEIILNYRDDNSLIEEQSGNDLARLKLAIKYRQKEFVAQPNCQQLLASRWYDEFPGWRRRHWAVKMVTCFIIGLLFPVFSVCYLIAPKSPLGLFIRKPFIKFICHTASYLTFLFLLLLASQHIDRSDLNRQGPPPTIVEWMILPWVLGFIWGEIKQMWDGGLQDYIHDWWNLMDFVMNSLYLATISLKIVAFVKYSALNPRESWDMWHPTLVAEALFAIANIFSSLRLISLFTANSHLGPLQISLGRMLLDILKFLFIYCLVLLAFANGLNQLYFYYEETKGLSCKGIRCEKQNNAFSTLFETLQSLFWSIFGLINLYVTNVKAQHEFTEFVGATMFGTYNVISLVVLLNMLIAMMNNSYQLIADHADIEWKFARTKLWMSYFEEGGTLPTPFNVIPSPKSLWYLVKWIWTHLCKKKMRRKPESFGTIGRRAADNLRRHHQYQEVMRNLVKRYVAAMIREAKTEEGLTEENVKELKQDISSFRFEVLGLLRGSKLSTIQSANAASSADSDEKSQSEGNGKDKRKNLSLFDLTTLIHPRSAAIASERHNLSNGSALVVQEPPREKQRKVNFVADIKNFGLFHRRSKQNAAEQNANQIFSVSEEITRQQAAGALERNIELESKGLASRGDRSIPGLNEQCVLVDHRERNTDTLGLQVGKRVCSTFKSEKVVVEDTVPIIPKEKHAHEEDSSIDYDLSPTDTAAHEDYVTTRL
compound,measurement,setting,value
COc1ccc(O)c(CN2CCCC(C(=O)c3sccc3C)C2)c1 (stereo not drawn),outcome,[1],inactive
same,outcome,[2],inactive
same,outcome,[3],inactive
same,outcome,[4],inactive
same,inhibition,[5],92% (active)
same,outcome,[6],inactive
same,outcome,[7],inactive
same,outcome,[8],inactive
same,outcome,[9],inactive
same,outcome,[10],inactive
same,outcome,[11],inactive
same,outcome,[12],inactive
same,inhibition,[13],29.4% (active)
same,outcome,[14],inactive
same,outcome,[15],inactive
same,outcome,[16],inactive
CCCCN1C(=O)NC(=O)C2(Cc3c(nc4c(C)cccn4c3=O)N3CCc4ccccc4C32)C1=O (stereo not drawn),outcome,[1],inactive
same,outcome,[2],inactive
same,outcome,[3],inactive
same,potentiation,[4],23% (active)
same,outcome,[5],inactive
same,outcome,[6],inactive
same,outcome,[7],inactive
same,outcome,[8],inactive
same,outcome,[17],inactive
same,outcome,[9],inactive [setting not given]
same,outcome,[10],inactive
same,outcome,[11],inactive [setting not given]
same,outcome,[12],inactive
same,outcome,[13],inactive [setting not given]
same,potentiation,[14],37.1% [stronger effect = higher value] (active)
same,outcome,[15],inactive
same,outcome,[16],inactive [setting not given]
CC(Cc1ccccc1Sc1ccccc1O)N(C)C (stereo not drawn),outcome,[1],inactive
same,outcome,[2],inactive
same,outcome,[3],inactive
same,outcome,[4],inactive
same,inhibition,[5],99% (active)
same,inhibition,[6],70% (active)
same,outcome,[7],inactive
same,outcome,[8],inactive
same,inhibition,[9],50.5% (active)
same,outcome,[10],inactive
same,outcome,[11],inactive
same,outcome,[12],inactive
same,inhibition,[13],33% (active)
same,outcome,[14],inactive
same,outcome,[15],inactive
same,outcome,[16],inactive
CC(C)CN(CC(C)C)c1ccc(C=C2C(=O)NC(=S)NC2=O)cc1[N+](=O)[O-],outcome,[1],inactive
same,outcome,[2],inactive
same,outcome,[3],inactive
same,outcome,[4],inactive
same,inhibition,[5],98% (active)
same,inhibition,[6],52% (active)
same,outcome,[7],inactive
same,outcome,[8],inactive
same,outcome,[9],inactive [setting not given]
same,outcome,[10],inactive
same,outcome,[11],inactive [setting not given]
same,outcome,[12],inactive
same,inhibition,[13],8.19% [stronger effect = higher value] (active)
same,outcome,[14],inactive [setting not given]
same,outcome,[15],inactive
same,outcome,[16],inactive [setting not given]
CC(C)CNc1c2c(nc3ccccc13)CCC2,outcome,[1],inactive
same,outcome,[2],inactive
same,outcome,[3],inactive
same,outcome,[4],inactive
same,outcome,[5],inactive
same,outcome,[6],inactive
same,outcome,[7],inactive
same,outcome,[8],inactive
same,outcome,[17],inactive
same,outcome,[9],inactive
same,outcome,[10],inactive
same,outcome,[11],inactive
same,outcome,[12],inactive
same,outcome,[13],inactive
same,outcome,[14],inactive
same,outcome,[15],inactive
same,outcome,[16],inactive
Cc1ccc(CN2C3CCCC2CC(NC(=S)NCc2ccccc2)C3)cc1 (stereo not drawn),outcome,[1],inactive
same,outcome,[2],inactive
same,outcome,[3],inactive
same,outcome,[4],inactive
same,inhibition,[5],88% (active)
same,outcome,[6],inactive
same,outcome,[7],inactive
same,outcome,[8],inactive
same,outcome,[9],inactive
same,outcome,[10],inactive
same,outcome,[11],inactive
same,outcome,[12],inactive
same,inhibition,[13],36.3% (active)
same,outcome,[14],inactive
same,outcome,[15],inactive
same,outcome,[16],inactive
CCN(CC)CC(=O)Nc1ccc(Cl)cc1C(=O)c1ccccc1,outcome,[1],inactive
same,outcome,[2],inactive
same,outcome,[3],inactive
same,outcome,[4],inactive
same,inhibition,[5],89% (active)
same,outcome,[6],inactive
same,outcome,[7],inactive
same,outcome,[8],inactive
same,outcome,[9],inactive
same,outcome,[10],inactive
same,outcome,[11],inactive
same,outcome,[12],inactive
same,inhibition,[13],33.6% (active)
same,outcome,[14],inactive
same,outcome,[15],inactive
same,outcome,[16],inactive
COc1ccc(OC)c(CN2CCCC(C(=O)c3sccc3C)C2)c1 (stereo not drawn),outcome,[1],inactive
same,outcome,[2],inactive
same,outcome,[3],inactive
same,outcome,[4],inactive
same,inhibition,[5],97% (active)
same,inhibition,[6],50% (active)
same,outcome,[7],inactive
same,outcome,[8],inactive
same,outcome,[9],inactive
same,outcome,[10],inactive
same,outcome,[11],inactive
same,outcome,[12],inactive
same,inhibition,[13],25.9% (active)
same,outcome,[14],inactive
same,outcome,[15],inactive
same,outcome,[16],inactive
O=C(c1cccc(C(F)(F)F)c1)C1CCCN(Cc2ccccc2O)C1 (stereo not drawn),outcome,[1],inactive
same,outcome,[2],inactive
same,outcome,[3],inactive
same,outcome,[4],inactive
same,inhibition,[5],87% (active)
same,outcome,[6],inactive
same,outcome,[7],inactive
same,outcome,[8],inactive
same,outcome,[9],inactive
same,outcome,[10],inactive
same,outcome,[11],inactive
same,outcome,[12],inactive
same,inhibition,[13],24.6% (active)
same,outcome,[14],inactive
same,outcome,[15],inactive
same,outcome,[16],inactive
C#CCN1C(=O)C2(C(C#N)=C(N)OC(C)=C2C(=O)OCc2ccccc2)c2ccccc21 (stereo not drawn),outcome,[1],inactive
same,outcome,[2],inactive
same,outcome,[3],inactive
same,potentiation,[4],11% (active)
same,outcome,[5],inactive
same,outcome,[6],inactive
same,outcome,[7],inactive
same,outcome,[8],inactive
same,outcome,[17],inactive
same,outcome,[9],inactive
same,outcome,[10],inactive
same,outcome,[11],inactive
same,outcome,[12],inactive
same,outcome,[13],inactive
same,potentiation,[14],28.9% (active)
same,outcome,[15],inactive
same,outcome,[16],inactive
CCC1=Nc2cc(C(=O)N3CCC4(CC3)OCCO4)ccc2Sc2ccc(C)cc21,outcome,[1],inactive
same,outcome,[2],inactive
same,outcome,[3],inactive
same,outcome,[4],inactive
same,inhibition,[5],74% (active)
same,outcome,[6],inactive
same,outcome,[7],inactive
same,outcome,[8],inactive
same,outcome,[9],inactive [setting not given]
same,outcome,[10],inactive
same,outcome,[11],inactive [setting not given]
same,outcome,[12],inactive
same,outcome,[13],inactive [setting not given]
same,outcome,[14],inactive [setting not given]
same,outcome,[15],inactive
same,outcome,[16],inactive [setting not given]
CN1CCN(c2cccc3c2C(=O)c2ccccc2C3=O)CC1,outcome,[1],inactive
same,outcome,[2],inactive
same,potentiation,[3],16% (active)
same,potentiation,[4],8% (active)
same,outcome,[5],inactive
same,outcome,[6],inactive
same,outcome,[7],inactive
same,outcome,[8],inactive
same,outcome,[17],inactive
same,outcome,[9],inactive
same,outcome,[10],inactive
same,outcome,[11],inactive
same,outcome,[12],inactive
same,outcome,[13],inactive
same,outcome,[14],inactive
same,outcome,[15],inactive
same,outcome,[16],inactive
CCCCc1ncc(CN2CCCC(C(=O)c3ccc(SC)cc3)C2)[nH]1 (stereo not drawn),outcome,[1],inactive
same,outcome,[2],inactive
same,outcome,[3],inactive
same,outcome,[4],inactive
same,inhibition,[5],90% (active)
same,inhibition,[6],45% (active)
same,outcome,[7],inactive
same,outcome,[8],inactive
same,outcome,[9],inactive
same,outcome,[10],inactive
same,outcome,[11],inactive
same,outcome,[12],inactive
same,inhibition,[13],41.9% (active)
same,outcome,[14],inactive
same,outcome,[15],inactive
same,outcome,[16],inactive
CCOC(=O)C1(CCc2ccccc2)CCN(Cc2cccc3c2OCO3)CC1,outcome,[1],inactive
same,outcome,[2],inactive
same,outcome,[3],inactive
same,outcome,[4],inactive
same,inhibition,[5],102% (active)
same,outcome,[6],inactive
same,outcome,[7],inactive
same,outcome,[8],inactive
same,outcome,[9],inactive
same,outcome,[10],inactive
same,outcome,[11],inactive
same,outcome,[12],inactive
same,outcome,[13],inactive
same,outcome,[14],inactive
same,outcome,[15],inactive
same,outcome,[16],inactive
